Measured values published in PubChem BioAssay AID687016 (The Scripps Research Institute Molecular Screening Center, 2013).
In all, about 370,000 compounds went through this assay and about 2,800 (0.76%) were called active. Many of the other results were omitted from the sample, so actives are more common in it than they were. A number with no mark means an inactive call. Rule as the data show it: active = inhibition above about 21%; inactive = the rest.

biological target: E3 ubiquitin-protein ligase UHRF1 (Homo sapiens) (UniProt Q96T88); assay: blockers of UHRF1 binding to methyl-oligo – biochemical, TR-FRET, human UHRF1, single concentration, counter-screen for MBD2 inhibitor project, primary screen (AID 687016); conditions: UHRF1 binding to methylated oligo, at 4.4 µM, active compounds read high;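 also: UHRF1 SRA domain binding a hemimethylated CpG hairpin DNA probe; 0% = median of test compound wells and 100% = reference inhibitor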
Sequence (Q96T88 whole entry, looked up, the tested form may be a part): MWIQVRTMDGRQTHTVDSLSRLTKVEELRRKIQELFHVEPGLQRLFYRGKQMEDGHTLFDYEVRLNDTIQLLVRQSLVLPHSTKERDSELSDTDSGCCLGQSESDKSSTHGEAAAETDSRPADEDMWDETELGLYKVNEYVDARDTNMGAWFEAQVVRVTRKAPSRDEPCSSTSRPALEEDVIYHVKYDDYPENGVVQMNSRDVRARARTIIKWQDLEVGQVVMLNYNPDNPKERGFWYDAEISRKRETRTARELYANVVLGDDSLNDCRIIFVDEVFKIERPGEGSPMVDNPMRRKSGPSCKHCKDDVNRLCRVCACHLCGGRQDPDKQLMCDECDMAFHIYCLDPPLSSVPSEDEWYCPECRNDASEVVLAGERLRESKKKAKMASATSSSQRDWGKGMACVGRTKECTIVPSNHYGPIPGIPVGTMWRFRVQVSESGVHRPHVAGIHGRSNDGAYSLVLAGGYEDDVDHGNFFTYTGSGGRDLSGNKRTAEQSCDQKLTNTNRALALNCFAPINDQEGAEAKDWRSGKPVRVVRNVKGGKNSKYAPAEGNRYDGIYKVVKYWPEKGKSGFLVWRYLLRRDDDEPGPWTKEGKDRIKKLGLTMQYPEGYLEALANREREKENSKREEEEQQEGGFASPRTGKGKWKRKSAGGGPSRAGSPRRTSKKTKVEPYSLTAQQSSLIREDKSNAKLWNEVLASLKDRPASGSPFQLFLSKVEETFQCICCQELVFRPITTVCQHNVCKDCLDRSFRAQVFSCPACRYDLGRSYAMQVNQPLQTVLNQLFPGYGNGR

Structure (SMILES)	inhibition
CCCn1c(C(Cc2ccccc2)NC(=O)COC)nc2ccccc21 (centres undefined)	-1.58%
Cc1ccccc1NC(=O)Cn1nnc(-c2ccccc2F)n1	-2.25%
COC(=O)Cc1c(O)ccn(Cc2cccc(C(F)(F)F)c2)c1=O	-0.17%
COC(=O)[C@H](C(C)C)N(CCCc1cn(Cc2ccccc2)nn1)S(=O)(=O)c1ccc(F)cc1Br	7.41%
O=C(COC(=O)c1cc([N+](=O)[O-])ccc1NCc1ccccc1)NC1CCCCC1	-2.56%
CC(=O)Nc1nc2ncccn2c1-c1ccc(C(F)(F)F)cc1	-2.41%
CCOC(=O)[C@]12CCCC3=C1N(CCC3)C(=O)[C@@H](CC(=O)NCc1cccs1)C2	-1.06%
Cc1ccccc1CN1CCCCC(NC(=O)c2cccc(C#N)c2)C1=O (centres undefined)	-0.18%
O=C1CC[C@@]23CCCN2C(=O)CCC[C@H]3[C@H]1Cc1ccccc1	0.21%
COc1ccc(C(=O)NNc2cc(C)nc(NNC(=O)c3ccc(OC)cc3)n2)cc1	20.7% (active)
COc1ccc(/C=C2\CC3(OC(C)=O)CCCN2C3)cc1 (centres undefined)	-2.63%
COC(=O)[C@]12C[C@H](CC(=O)NCc3ccccc3)C(=O)N(Cc3ccccc3)C1=C[C@H](COCc1ccccc1)O[C@@H]2C	3.31%
C[C@@H]1CN([C@H](C)CO)S(=O)(=O)c2ccc(C#CC3CCCCC3)cc2O[C@H]1CN(C)C(=O)Cc1ccncc1	23.8% (active)
O=C(Cn1cnc2c(nnn2Cc2ccc(F)cc2)c1=O)NCc1ccc2c(c1)OCO2	21.8% (active)
COC(=O)[C@]12C[C@H](CC(=O)N3CCOCC3)C(=O)N(Cc3ccc(Cl)cc3Cl)C1=C[C@H](COCc1ccccc1)O[C@@H]2C	0.29%
CC(C)(C)N(CC#CCC(O)(c1ccccc1)C1CCCC1)CCO (centres undefined)	24.7% (active)
CCOc1ccc(N(CC(=O)NCCc2ccc(F)cc2)S(=O)(=O)c2ccccc2)cc1	16.8%
Cc1cc(C(=O)NN=C/C=C/c2ccco2)n[nH]1	5.21%
O=C(NCCOc1ccccc1F)Nc1ccc(Br)cc1	4.11%
Cc1cc(C)cc(OCC(=O)Nc2cc(NC(=O)COc3cc(C)cc(C)c3)cc(C(=O)O)c2)c1	-0.86%
COc1nc(N(C)C)nc(N2CC(=O)N(CCNS(=O)(=O)c3ccc(C)cc3)C2=N)n1	22.6% (active)
CC1CCN(c2ccc(C(=O)O)cc2NS(=O)(=O)c2ccc(Br)s2)CC1	-1.98%
COC(=O)Cc1csc(/N=C/c2c(O)n(-c3cccc(C(F)(F)F)c3)c(=O)c3ccccc23)n1	20.8% (active)
Cc1ccc(-n2c(SCC(=O)Nc3ccc(S(=O)(=O)Nc4nccs4)cc3)nnc2-c2cccnc2)cc1	3.04%
O=C(CN1CCC(NC(=O)NCc2ccccc2)CC1)Nc1ccc2c(c1)OCCO2	1.96%
c1coc(CCNc2ncnc3ccc(-c4ccc5c(c4)OCO5)cc23)c1	-3.63%
COc1ccc(-c2ccc(CN3C(CC(C)C)C(=O)N(Cc4cn(CC5CCCCC5)nn4)CCS3(=O)=O)cc2)cc1 (centres undefined)	1.54%

Structure (SMILES)	inhibition
CCCSc1ccc([C@H]2N[C@@](Cc3ccccc3)(C(=O)OC)[C@H]3C(=O)N(C)C(=O)[C@@H]23)cc1	2.8%
CCc1ccc(NC(=O)C(C)OC(=O)/C=C/c2cccc([N+](=O)[O-])c2)cc1 (centres undefined)	21.5% (active)
O=C(N/N=C/c1ccco1)c1ccc(C(=O)N/N=C/c2ccco2)o1	38.3% (active)
C=CCN1C(=O)[C@@H](CC(=O)N2CCN(C(=O)OCC)CC2)[C@]2(C(=O)OCC)CCCCC/C=C/12	0.51%
CCCCCCCCOC1OC(CO)C(O)C(O)C1NC(C)=O (centres undefined)	0.97%
Cc1ccc(Cn2cc(CN3[C@@H](CC(C)C)COc4ccc(Cl)cc4S3(=O)=O)nn2)cc1	-2.98%
COc1ccc(NC2CCCN(C(=O)c3ccncc3)C2)cc1 (centres undefined)	-3.03%
COc1ccc(C2Nc3ccccc3C(=O)N2Cc2cccs2)cc1COc1c(C)cccc1C (centres undefined)	1.56%
COc1ccccc1C(=O)NC1CCCCN(C(C)C)C1=O (centres undefined)	2.58%
C=CCn1c(=S)[nH]c2scc(-c3ccco3)c2c1=O	42% (active)
Cc1ccc(S(=O)(=O)N2CCN(C(=O)CCC(=O)NC3CCCc4ccccc43)CC2)cc1 (centres undefined)	-0.03%
COc1ccc(-n2c(SCC(=O)Nc3ccc4cn[nH]c4c3)nnc2-c2cccnc2)cc1	0.56%
COc1ccc(NC(=O)CSc2nnc(Cc3ccccc3)c(=O)n2N)cc1	-3.2%
C[C@@H]1ON(C)[C@H]2C[C@H]3c4[nH]c5cccc(-c6ccc7c(c6)OCO7)c5c4CCN3C[C@@H]12	4.06%
CC(=O)Oc1ccc2c(=O)oc(-c3ccc([N+](=O)[O-])cc3)nc2c1	20.8% (active)
O=C(Cn1ncc2c3ccccc3n(Cc3ccccc3)c2c1=O)NCc1ccccn1	0.71%
Cc1nn2c3ccccc3nc2n(C)c1=O	64.7% (active)
CC(=O)c1cccc(-c2ccc(CN3C(CC(C)C)C(=O)N(Cc4cn(CC5CCCCC5)nn4)CCS3(=O)=O)cc2)c1 (centres undefined)	21% (active)
COC(=O)[C@]12C[C@H](CC(=O)N3CCOCC3)C(=O)N(Cc3ccc(Cl)cc3Cl)C1=C[C@H](C(C)C)O[C@@H]2C1CC1	-0.21%
COc1ccc(-c2cc(-c3nnc(SCc4ccc([N+](=O)[O-])cc4)n3N)[nH]n2)cc1	-1.01%
CCOc1ccccc1NC(=O)C12CC3CC(C1)CC(c1ccc(C)cc1)(C3)C2	2.15%
COc1ccccc1N(CC(=O)N/N=C(\C)c1ccccc1O)S(=O)(=O)c1ccc(C)cc1	-1.56%
CCCOc1ccc(Oc2c(Cl)cnn(Cc3cccc4ccccc34)c2=O)cc1	2.95%
COP(=O)(O)CNC(=O)OCc1ccccc1	-1.09%
O=C(CNS(=O)(=O)c1ccccc1F)N1CCN(c2ccccn2)CC1	-1.25%
COc1ccc(Cn2cc(CN3[C@@H](CC(C)C)COc4cc(Br)ccc4S3(=O)=O)nn2)cc1	-1.35%
CC(C)(C)OC(=O)NCCc1ccccc1/C=C/S(=O)(=O)NCc1ccc(F)cc1	3.54%
